# Results from PubChem BioAssay (NCATS).
# Inconclusive results are not listed. A number with no mark means an inactive call. Calls of active or inactive are those of the source. Calls come from the whole dose curve.
# Experiment: Cytotoxicity counterscreen for inhibitors of SARS-CoV-2 cell entry (AID 1645845); note: nearly all actives have a fitted effect of over 50% in size
# Details: cell viability (SARS-CoV-2 entry assay cells); series mostly up to 57.1 µM; activity change, negative = cytotoxicity: at the top concentration
# Summary of the method: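 Counterscreen run in the same HEK293-ACE2 line as the pseudotyped-particle entry assay, without particles. Viability after 48 h at 37 C was read as ATP luminescence, scaled between cell-containing and cell-free wells.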
# % is set by controls: 0 for no effect and ±100 for the full control effect; potency is the fitted concentration of half-maximal effect.
Compound,"activity change, negative = cytotoxicity",Potency,outcome
COc1ccc2c(c1)OC(C)(C)C(c1ccccc1)C2c1ccc(OCCN2CCCC2)cc1 (stereo not drawn),-6.68%,–,–
CC[C@@]1(O)C(=O)OCc2c1cc1n(c2=O)Cc2cc3c([N+](=O)[O-])cccc3nc2-1,-32% [at 114 µM],–,–
COc1cc2c(cc1O)CCN[C@]21CS[C@@H]2c3c(OC(C)=O)c(C)c4c(c3[C@H](COC1=O)N1[C@@H]2[C@H]2c3c(cc(C)c(OC)c3O)C[C@@H]([C@@H]1O)N2C)OCO4,-20.3% [at 11.3 µM],–,–
CC(C)C[C@H](NC(=O)CNC(=O)c1cc(Cl)ccc1Cl)B1OC(=O)C(CC(=O)O)(CC(=O)O)O1,–,0.794 µM (active),–
CO[C@H](C(=O)[C@@H](O)[C@@H](C)O)C1Cc2cc3cc(O[C@H]4C[C@@H](O[C@H]5C[C@@H](O)[C@H](O)[C@@H](C)O5)[C@@H](O)[C@@H](C)O4)c(C)c(O)c3c(O)c2C(=O)[C@H]1O[C@H]1C[C@@H](O[C@H]2C[C@@H](O[C@H]3C[C@](C)(O)[C@H](O)[C@@H](C)O3)[C@H](O)[C@@H](C)O2)[C@H](O)[C@@H](C)O1 (stereo partly drawn),-2.89%,–,–
C/C(O)=C(\C#N)C(=O)Nc1ccc(C(F)(F)F)cc1,–,8.91 µM (active),–
CCCCCCCCC=CCCCCCCCC(=O)NCCOC(=O)CC(C(=O)O)S(=O)(=O)O (stereo not drawn),0.918%,–,–
CNC(C)C(O)c1ccccc1 (stereo not drawn),–,–,inactive
